By inhibition is commonly meant the relative decrease from the control value, in per cent.

The results in this text go back to PubChem BioAssay.

The nature of experiment [1]: inhibitors of TNFa-induced NFkB p65 translocation, primary screen, imaging, HUVEC, MLSMR starter and 10KST1 sets (AID 438;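 active = inhibition above 20% together with a positive visual image hit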;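 note: compound added about 3h40 before a 20 min TNFalpha stimulation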;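 for inhibition: signal is the nuclear over cytoplasmic p65 intensity ratio per well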). Conditions: HUVEC TNFa-induced p65 nuclear translocation; cell count: measured here: nuclei count (cytotoxicity indicator), at 2.08 µM; inhibition: at 2 µM, stronger effect = higher value, 0% TNFa-plus-vehicle, 100% no-TNFa wells.
The nature of experiment [2]: inhibitors of mutant huntingtin aggregation, primary screen, imaging, exon1htt(103Q)mCFP cells, high-content imaging (AID 483;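 active = visual image review flags a hit and inhibition of aggregation exceeds 20%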;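 note: compound exposure lasted 3 days before fixation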;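 for nuclei count: percent of the per-plate median nuclei count of sample wells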). Conditions: exon1htt(103Q)mCFP cell line, aggregate imaging, at 2 µM; inhibition of aggregation: stronger effect = higher value; nuclei count: measured here: cell count, toxicity.
Experiment [3] in a line: inhibitors of E-selectin induction by TNFa, primary screen, imaging, HUVEC, immunofluorescence, MLSMR starter and 10KST1 sets (AID 487;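 active = visually confirmed hit in the image check and inhibition above 20%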;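 for inhibition: signal is fraction of cell area covered by stained E-selectin grains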;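 for nuclei count: 100% = median nuclei count of all wells on the same plate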). Conditions: HUVEC TNFalpha-induced E-selectin immunofluorescence imaging, at 2 µM; inhibition: stronger effect = higher value; nuclei count: measured here: cell number, toxicity.
Experiment [4] has as its target Voltage-gated potassium channel subunit beta-2 (Rattus norvegicus) (UniProt P62483). The experiment is described as follows: KvBeta enzyme negative modulators, primary screen, biochemical, NADPH fluorescence (AID 622;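 active = fluorescence slope higher than the sample average by over 3 SD, cut at about -0.22 in these data, passing the limit was not always enough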;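 note: slope of raw intensity against log time taken from 70 to 1610 s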). Conditions: recombinant KvBeta, 4-cyanobenzaldehyde reduction, at 10 µM, stronger effect = higher value.
Experiment [5] has the same target. Briefly: KvBeta positive modulators, primary screen, biochemical, NADPH fluorescence (AID 623;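 active = NADPH fluorescence slope more negative than the mean of all samples by about 3 SD, 99.7% confidence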;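 note: fluorescence intensity change per second fitted from 20 to 320 s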). Conditions: Recombinant KvBeta, NADPH fluorescence decrease slope, 10 min; at 10 µM; stronger effect = lower value.
In experiment [6] the target is Alpha-2C adrenergic receptor (Homo sapiens) (UniProt P18825). The experiment is described as follows: modulators of alpha2C/GIRK thallium flux, primary screen, cell-based, HEK293 alpha2C/GIRK1/2 (AID 624;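 active = fluorescence slope after compound addition differing from the mean of all screened samples at 99.7% confidence, in either direction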;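 note: slope of fluorescence ratio to pre-addition baseline per second over 15 to 24 s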). Conditions: thallium flux BTC fluorescence, at 10 µM, actives lie on both sides.
The nature of experiment [7]: inhibitors of Sendai virus-induced IRF3 signaling, primary screen, TLR/RLR signaling modifier project, cell-based, Sendai virus stimulus, luciferase, 10K MLSCN set (AID 602276;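 active = inhibition at or above 50% at 10 µM; inactive = inhibition below 50%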;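 note: firefly luciferase from ISG56 promoter only with Renilla not read in this screen; 0% = Sendai virus plus DMSO and 100% = medium plus DMSO without virus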). Conditions: HEK293 RL24 IRF3 luciferase reporter, at 10 µM, stronger effect = higher value. For orientation: In a reporter assay the amount or activity of a reporter protein is the signal.
Experiment [8] can be described thus: inhibitors of poly I:C-induced TLR3 signaling, primary screen, cell-based, poly I:C stimulus, luciferase, 10K MLSCN set (AID 602277). Conditions: HEK293-TLR3 RL24 IRF3 luciferase reporter, at 10 µM, stronger effect = higher value.

Activity calls are given as the source filed them.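 Rule for the calls, unless noted: active = inhibition of the reporter signal at or above 50%; inactive = inhibition below 50%.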

Chain of Alpha-2C adrenergic receptor (Homo sapiens) (P18825 whole entry, looked up): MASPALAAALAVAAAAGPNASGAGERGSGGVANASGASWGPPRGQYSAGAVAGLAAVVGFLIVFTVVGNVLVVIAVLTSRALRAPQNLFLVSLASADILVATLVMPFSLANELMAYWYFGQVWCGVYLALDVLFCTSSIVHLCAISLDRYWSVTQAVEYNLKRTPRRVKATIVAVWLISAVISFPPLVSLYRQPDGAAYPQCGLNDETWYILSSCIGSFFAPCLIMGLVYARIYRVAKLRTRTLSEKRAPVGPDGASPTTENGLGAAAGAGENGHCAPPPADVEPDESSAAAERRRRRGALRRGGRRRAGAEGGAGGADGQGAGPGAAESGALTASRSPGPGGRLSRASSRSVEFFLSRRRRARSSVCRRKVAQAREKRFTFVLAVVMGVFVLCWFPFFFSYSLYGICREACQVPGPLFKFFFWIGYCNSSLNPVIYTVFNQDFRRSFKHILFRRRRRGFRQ
Chain of Voltage-gated potassium channel subunit beta-2 (Rattus norvegicus) (P62483 whole entry, looked up): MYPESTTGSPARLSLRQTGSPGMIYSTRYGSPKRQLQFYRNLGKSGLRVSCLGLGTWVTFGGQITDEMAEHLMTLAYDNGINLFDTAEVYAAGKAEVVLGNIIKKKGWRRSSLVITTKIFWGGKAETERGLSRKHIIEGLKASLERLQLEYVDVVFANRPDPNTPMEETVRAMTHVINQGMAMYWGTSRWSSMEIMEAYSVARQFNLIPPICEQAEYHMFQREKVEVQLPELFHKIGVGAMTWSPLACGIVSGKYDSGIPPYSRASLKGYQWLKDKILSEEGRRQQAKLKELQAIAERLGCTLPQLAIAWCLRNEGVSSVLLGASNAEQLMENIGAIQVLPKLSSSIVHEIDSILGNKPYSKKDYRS

On to `CCN1CCN(C(=O)c2cn(CC)c3ccc(S(=O)(=O)N(C)C)cc3c2=O)CC1`, for which the cell count in experiment [1] stood at 639. Also, the inhibition in experiment [1] was 1.3% (inactive); in experiment [3] it was -30% (inactive); in experiment [7], 7.55% (inactive); in experiment [8], 20.6% (inactive). Moreover, in experiment [2], the inhibition of aggregation is 12.4% (inactive). The nuclei count is 100% in experiment [2] and 107% in experiment [3]. For the same molecule, in experiment [4], the fluorescence slope is -0.59 (inactive). For the same molecule, in experiment [5], the NADPH fluorescence slope is -3.2e-05 (inactive). In experiment [6], the slope was 0.00681 (inactive).
As for `CCOc1cccc(-c2nnc3n2N=C(c2cc(OC)ccc2OC)CS3)c1`, the cell count in experiment [1] was determined as 404. In addition, the inhibition in experiment [1] was 15.8% (inactive); in experiment [3], -56.6% (inactive); in experiment [7] it was 19.6% (inactive); in experiment [8], 56.7% (active). Besides, in experiment [2], the inhibition of aggregation is -30.5% (inactive). Besides, the nuclei count in experiment [2] amounted to 10.2%; in experiment [3], 111%. In addition, the fluorescence slope in experiment [4] is -0.376 (inactive). The NADPH fluorescence slope in experiment [5] is -2.7e-06 (inactive). Further, in experiment [6], the slope is 0.00667 (inactive).
For the molecule `O=C(O)c1cccc(COCC(F)(F)C(F)F)c1`, the cell count in experiment [1] worked out at 714. Also, the inhibition was -9% (inactive) in experiment [1], -16.8% (inactive) in experiment [3], 5.99% (inactive) in experiment [7] and 5.49% (inactive) in experiment [8]. The inhibition of aggregation in experiment [2] was 17.2% (inactive). In addition, the nuclei count in experiment [2] was 101%; in experiment [3], 102%. The fluorescence slope in experiment [4] is -0.497 (inactive). Besides, the NADPH fluorescence slope in experiment [5] is -4.4e-05 (inactive). The slope in experiment [6] is 0.00506 (inactive).
Take `COc1ccc(NC(=O)CC2Oc3ccccc3NC2=O)cc1` (centres undefined): the cell count in experiment [1] was 560. Further, the inhibition is 8.3% (inactive) in experiment [1], -48.1% (inactive) in experiment [3], 4.81% (inactive) in experiment [7] and 31.8% (inactive) in experiment [8]. For the same molecule, the inhibition of aggregation in experiment [2] was -0.3% (inactive). Further, the nuclei count in experiment [2] came to 92.4%; in experiment [3], 122%. The fluorescence slope in experiment [4] was -0.556 (inactive). The NADPH fluorescence slope in experiment [5] is -3.2e-05 (inactive). Further, in experiment [6], the slope is 0.00626 (inactive).
With `COc1ccc(C(c2sc3nc(C)nn3c2O)N2CCCCC2)cc1` (centres undefined), the cell count in experiment [1] worked out at 639. Besides, the inhibition in experiment [1] is -6.4% (inactive); in experiment [3], -42.5% (inactive); in experiment [7], 8.51% (inactive); in experiment [8], 27.4% (inactive). In addition, in experiment [2], the inhibition of aggregation was -33.8% (inactive). Moreover, the nuclei count stood at 114% in experiment [2] and 108% in experiment [3]. In addition, the fluorescence slope in experiment [4] was -0.603 (inactive). Besides, in experiment [5], the NADPH fluorescence slope is -4.6e-05 (inactive). The slope in experiment [6] is 0.00737 (inactive).
As to `CC1CCN(S(=O)(=O)c2ccc(Br)s2)CC1`, the cell count in experiment [1] amounted to 437. Moreover, the inhibition in experiment [1] was 13% (inactive); in experiment [3], -79.2% (inactive); in experiment [7], 8.6% (inactive); in experiment [8] it was 20.9% (inactive). Moreover, in experiment [2], the inhibition of aggregation is -1.9% (inactive). Also, the nuclei count is 102% in experiment [2] and 108% in experiment [3]. In experiment [4], the fluorescence slope is -0.489 (inactive). The NADPH fluorescence slope in experiment [5] is 2.6e-05 (inactive). For the same molecule, in experiment [6], the slope is 0.00656 (inactive).
`COc1cc(C2C(C#N)=C(N)OC3=C2C(=O)CC(C)(C)C3)ccc1OC(=O)N1CCOCC1` (centres undefined): the cell count in experiment [1] worked out at 482. Further, the inhibition is -36.6% (inactive) in experiment [1], -75% (inactive) in experiment [3], -15.1% (inactive) in experiment [7] and 11.1% (inactive) in experiment [8]. Also, the inhibition of aggregation in experiment [2] is 13.8% (inactive). Also, the values for the nuclei count in experiment [2] and in experiment [3] were 86.6% and 112%, respectively. Further, the fluorescence slope in experiment [4] was -0.511 (inactive). Besides, in experiment [5], the NADPH fluorescence slope is 1.1e-05 (inactive). Also, in experiment [6], the slope was 0.00692 (inactive).
With `CC1Cc2ccccc2N1C(=O)CSc1nnc2n1C(C)(C)Cc1ccccc1-2` (centres undefined), the cell count in experiment [1] worked out at 247. Besides, the inhibition in experiment [1] is -0.2% (inactive); in experiment [3], 5.5% (inactive); in experiment [7], 5.38% (inactive); in experiment [8] it was -63.7% (inactive). Also, in experiment [2], the inhibition of aggregation is 21.8% (inactive). The nuclei count was found to be 84.2% in experiment [2] and 69.7% in experiment [3]. In experiment [4], the fluorescence slope is -0.434 (inactive). Besides, the NADPH fluorescence slope in experiment [5] is 2.5e-05 (inactive). In addition, the slope in experiment [6] is 0.00483 (inactive).
Regarding `C/C(N)=C(/C#N)C(=O)COC(=O)c1cc(S(=O)(=O)N2CCCCC2)ccc1C`, in experiment [1], the cell count amounted to 508. The inhibition in experiment [1] is 7.7% (inactive); in experiment [3], 12.6% (inactive); in experiment [7], 7.49% (inactive); in experiment [8], 6.72% (inactive). The inhibition of aggregation in experiment [2] was -28.1% (inactive). Moreover, the nuclei count in experiment [2] came out at 104%; in experiment [3], 85.7%. In addition, the fluorescence slope in experiment [4] is -0.366 (inactive). Also, the NADPH fluorescence slope in experiment [5] was 1.2e-05 (inactive). In experiment [6], the slope was 0.00665 (inactive).
Take `Cc1cc2c(cc(C(=O)OCC(=O)NCc3cccs3)n2C(C)C)o1`: the cell count in experiment [1] was 379. Besides, the inhibition in experiment [1] was 9.9% (inactive); in experiment [3], -156% (inactive); in experiment [7], 20.7% (inactive); in experiment [8], 77.6% (active). In experiment [2], the inhibition of aggregation is 7.7% (inactive). Moreover, the nuclei count in experiment [2] came to 106%; in experiment [3], 95.3%. Further, the fluorescence slope in experiment [4] was -0.586 (inactive). The NADPH fluorescence slope in experiment [5] is -5.1e-05 (inactive). In experiment [6], the slope is 0.00376 (inactive).
As to `Cc1ccc(CNC(=O)C2CCN(S(=O)(=O)c3cccs3)CC2)o1`, the cell count in experiment [1] turned out to be 296. For the same molecule, the inhibition in experiment [1] is -3.4% (inactive); in experiment [3], -23.9% (inactive); in experiment [7], 7.81% (inactive); in experiment [8] it was 5.31% (inactive). For the same molecule, in experiment [2], the inhibition of aggregation was 11.2% (inactive). Besides, the nuclei count was found to be 76.7% in experiment [2] and 103% in experiment [3]. For the same molecule, the fluorescence slope in experiment [4] is -0.617 (inactive). In experiment [5], the NADPH fluorescence slope was -3.4e-05 (inactive). The slope in experiment [6] was 0.00605 (inactive).
On to `NC(=O)c1cc(-c2ccccc2)nc(N2CCOCC2)n1`, for which the cell count in experiment [1] is 532. Further, the inhibition in experiment [1] was 6.7% (inactive); in experiment [3] it was 25.8% (inactive); in experiment [7] it was 8.52% (inactive); in experiment [8], 25.8% (inactive). Besides, the inhibition of aggregation in experiment [2] is -2.6% (inactive). Besides, the nuclei count in experiment [2] is 91%; in experiment [3] it was 92.5%. For the same molecule, in experiment [4], the fluorescence slope is -0.591 (inactive). Besides, the NADPH fluorescence slope in experiment [5] was -4.3e-05 (inactive). The slope in experiment [6] was 0.00656 (inactive).
On to `N#Cc1c(N2CCCC2)nc(N)c2c(N)nc(N3CCCC3)cc12`, for which the cell count in experiment [1] was found to be 581. Further, the inhibition is -9.2% (inactive) in experiment [1], -144% (inactive) in experiment [3], -6.36% (inactive) in experiment [7] and 2.26% (inactive) in experiment [8]. The inhibition of aggregation in experiment [2] was -6.2% (inactive). Moreover, the nuclei count in experiment [2] was 84.2%; in experiment [3], 160%. Moreover, in experiment [4], the fluorescence slope is -0.0789 (active). Besides, the NADPH fluorescence slope in experiment [5] was 1.7e-06 (inactive). In addition, in experiment [6], the slope was 0.0051 (inactive).
On to `Cc1ccccc1Cn1ccc(NC(=O)c2cnn3c(C(F)(F)F)cc(-c4ccco4)nc23)n1`, for which the cell count in experiment [1] amounted to 568. Besides, the inhibition in experiment [1] was -3.8% (inactive); in experiment [3], -7.4% (inactive); in experiment [7], 19.2% (inactive); in experiment [8], 32% (inactive). In experiment [2], the inhibition of aggregation is 10.6% (inactive). The nuclei count in experiment [2] is 96.8%; in experiment [3], 99.2%. Also, the fluorescence slope in experiment [4] was -0.613 (inactive). In addition, the NADPH fluorescence slope in experiment [5] was -5.8e-05 (inactive). The slope in experiment [6] is 0.00253 (inactive).
